Source: PubChem BioAssay (National Center for Advancing Translational Sciences (NCATS))
S16 F2sN tox: Cell viability qHTS assay in S16 Pmp22-F2sN cells | S16 Pmp22-F2sN Schwann cells viability, CellTiter-Glo, 24 h | 0.48% of 43,000 active | Potency, µM (titrated, usually from 57.5 µM), for the others: top-dose activity change, negative = cytotoxicity, most hits filed as cytotoxic; further: on the % scale 0 is the no-effect control and ±100 the full control effect; nearly all actives have a fitted effect of over 65% in size
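Used to flag compounds lowering reporter output through toxicity, this quantitative HTS measures ATP-based CellTiter-Glo luminescence in S16 Pmp22-F2sN Schwann cells after 24 h compound exposure at 37C.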
HTT promoter inh: Primary qHTS for Identification of Small Molecule Inhibitors of Huntingtin Promoter Activity; HEK293 HTT promoter firefly luciferase reporter, 24 h; Potency, µM (top dose mostly 57.5 µM), for inactives: at the highest dose activity change, negative = inhibition, hits mostly inhibitors; 0.93% of 48,000 active; AID 1508623, 2021; further: nearly all actives have a fitted effect of over 50% in size
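Luminescence was read after Dual-Glo reagent and a 10 min room-temperature incubation. Values were normalized to vehicle (0% activity) and zero RLU (-100% activity). Reporter HEK293 cells had been exposed to compounds (up to 57.5 uM final) for 24 h.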
HTT-AS act: Primary qHTS for Identification of Small Molecule Activators of Huntingtin-Antisense Promoter Activity; HEK293 HTT-AS promoter firefly luciferase reporter, 24 h; response scale: percent change from vehicle, -100% = no light; Potency, µM (top dose mostly 57.5 µM), inactives show at the top dose activity change, positive = activation, usual class: activators; 0.24% of 48,000 active; further: nearly all actives have a fitted effect of over 55% in size
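Quantitative HTS used concentration series of up to 57.5 uM final on HEK293 luciferase reporter cells, 24 h at 37 degrees C. Readout was Dual-Glo firefly luminescence.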
PMP22 txn prim: Cell-based coincidence reporter assay to measure PMP22 gene transcription in S16 Pmp22-F2sN cells - Primary screen; 2% of 43,000 active; Potency, µM (top dose mostly 57.5 µM), without a hit: at the top dose activity change, negative = inhibition, hits mostly inhibitors; S16 Pmp22-F2sN Schwann cells (luciferase reporters placed in the Pmp22 gene), FLuc/NLuc coincidence luminescence, 24 h; active means clear falling dose curves in both reporters; inconclusive means both reporters move, but less clearly or upward; inactive means either reporter flat; the % is the NLuc reporter signal; further: on the % scale 0 is the no-effect control and ±100 the full control effect
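Schwann cells carrying the coincidence reporter were exposed to library compounds for 24 h at 37C, then lysed and read for FLuc and, after quenching, NLuc luminescence on a CCD imager.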
pS6 MEF inh: Acumen qHTS Assay for Inhibitors of the mTORC1 Signaling Pathway in MEF (Tsc2-/-, p53-/-) Cells: Sytravon; Tsc2-/- p53-/- MEF, phospho-rpS6 immunofluorescence/PI, 24 h; Potency, µM (top dose mostly 38.3 µM), without a hit: at the highest dose activity change, negative = inhibition, usual class: inhibitors; 0.78% of 44,000 active;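 further: plate controls were DMSO for no effect and rapamycin for full effect; nearly all actives have a fitted effect of over 50% in size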
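Immunofluorescence of rpS6 phosphorylation in Tsc2-/-, p53-/- MEFs after 24 h compound exposure, normalized to propidium iodide signal. Activity is expressed as % positive cells, thresholded with 7.5 nM rapamycin.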
* hit, by the source's call; ? = inconclusive; . = no result given; ! = not confirmed by another sample; [ ] = dose if it differs, or a comment. Only some compounds are listed: those with a hit (about 3.6% of all), similar ones and a draw of the others. Unless noted, the call rests on the fitted dose curve; in most records, active means well fitted curve in the direction sought with a large enough effect; inconclusive means small, poorly fitted or top-dose-only effect, or another doubt; inactive means no such curve, though single readings can be large; an effect the other way counts as inactive or inconclusive. Potency means the concentration at half of the fitted maximal effect.

SMILES	S16 F2sN tox	HTT promoter inh	HTT-AS act	PMP22 txn prim	pS6 MEF inh
CNC(=O)c1c(-c2ccc(F)cc2)oc2cc(N(CCO)S(C)(=O)=O)c(C3CC3)cc12	.	-7.1%	-36.6%	.	.
CCOc1ccc(-c2cnc(NCc3ccc(C(F)(F)F)cc3)n2C)cc1	-11.9%	-23.6%	-19.1%	?	18.5µM*
CCOC(=O)c1ccc(NC(=O)CC2Nc3cc(C)c(C)cc3NC2=O)cc1 (stereo not drawn)	-25.9%	8.91µM*	-89.9%	?	0.7%
COc1ccccc1-c1cc(C(=O)Nc2cc(OC)c(OC)c(OC)c2)no1	?	?	-24.9%	3.77µM*	?
O=C(O)CCCCCC(=O)NN=C1CCCC1	.	-0.4%	-8.7%	.	.
Nc1ccc(C(=O)Nc2cccc(-c3nc(N4CCOCC4)c4oc5ncccc5c4n3)c2)cn1	.	?	-28.1%	.	.
Cc1cccc(-c2nc(CN3CCCC(C(=O)NCCc4ccc(Cl)cc4)C3)c(C)o2)c1 (stereo not drawn)	-25.2%	31.6µM*	-46.4%	?	-17.9%
COc1ccc(C(=O)Nc2nnc(C)s2)cc1	28.1%	69.3%	?	1.7%	-4.7%
CN1CCc2c(sc3c2C(=O)NC(c2ccc(C(C)(C)C)cc2)N3)C1 (stereo not drawn)	14.1µM*	-7.1%[11.5 µM]	5.2%[11.5 µM]	?	-16.3%
Cc1cccc(NC(=O)c2nc(S(C)(=O)=O)ncc2Cl)c1	5.01µM*	?	-96.7%	2.38µM*	3.29µM*
O=C(Cn1nc(C(F)(F)F)c2c1CCCC2)Nc1cccc(Cl)c1	20µM*	?	-51.6%	?	-17.8%
Cc1c(NC(=O)OC[C@@H]2COCCN2)cn2ncnc(Nc3ccc4c(cnn4Cc4cccc(F)c4)c3)c12	.	-24.3%	-35.1%	.	.
CCOC(=O)c1c(NC(=O)c2ccc(S(=O)(=O)N(CCOC)CCOC)cc2)sc2c1CC(C)(C)NC2(C)C	?	-7.9%	-10.0%	-31.5%	11.7µM*
CC[C@H]1OC(=O)[C@H](C)[C@@H](O[C@H]2C[C@@](C)(OC)[C@@H](O)[C@H](C)O2)[C@H](C)[C@@H](O[C@@H]2O[C@@H](C)C[C@H](N(C)C)[C@@H]2O)[C@](C)(O)C[C@@H](C)C(=O)[C@H](C)[C@@H](O)[C@]1(C)O	.	0.3%	-12.0%	.	.
Cc1cc(F)ccc1NC(=O)C1CCCN(c2nnc(-n3c(C)ccc3C)s2)C1 (stereo not drawn)	1.1%	-29.3%	-13.3%	?	-7.1%
c1ccc2[nH]c(-c3cscn3)nc2c1	.	67.3%	19.3µM*!	.	.
C[C@@H]1CN(CC(=O)Nc2ccc3c(c2)Cc2cccc(-c4cc(=O)cc(N5CCOCC5)o4)c2S3)C[C@H](C)O1	.	?	-36.9%	.	.
COC(=O)c1ccc2c(C(=Nc3ccc(N(C)C(=O)CN4CCN(C)CC4)cc3)c3ccccc3)c(O)[nH]c2c1	.	?	-24.4%	.	.
CC(C)c1ccc(NC(=O)CSC2=Nc3ccccc3C3=NC(CCC(=O)NCc4ccc(F)cc4)C(=O)N23)cc1 (stereo not drawn)	28.2µM*	?	-38.2%	?	?
Cc1cccc(N2CCN(C(=O)Cn3c(C)c4cnn(-c5ccccc5)c(=O)c4c3C)CC2)c1C	?	10µM*	-49.0%	12.4µM*	5.0%
Cc1nc2cc(-c3ccccc3)nn2c(C)c1CCC(=O)NCCc1ccccc1	?	7.08µM*	-74.0%	-7.9%	-3.0%
CS(=O)(=O)c1ncc(Cl)c(C(=O)Nc2c(C(=O)Nc3ccccc3)oc3ccccc23)n1	?	-12.8%	-3.5%	?	4.0%
